Experimental findings from PubChem BioAssay (Tox21) are described below.

Inconclusive results are not listed. Where a call stands in place of a potency, no number is given. Active and inactive are the calls of the source. Calls follow the shape of the dose curve; as a rule, active = well fitted cell-killing curve with a large enough effect in the repeat runs; inconclusive = weak or mixed curves; inactive = flat fitted curve, though single readings scatter.

The assay can be described thus: qHTS RealTime-Glo MT Cell Viability Assay in HepG2 cells - 8 hour (AID 1224873). Also: nearly all actives have a fitted effect of over 55% in size. The note with it: RealTime-Glo luminescence; series mostly up to 76.8 µM. The source says:
National Center for Advancing Translational Sciences [NCATS]
NIH Chemical Genomics Center [NCGC]
U.S. Environmental Protection Agency [EPA]
National Institutes of Environmental Health Sciences [NIEHS]
National Toxicology Program [NTP]
U.S. Food and Drug Administration [FDA]
Measure of cell viability is critical in the cell-base assay. Analysis of cell viability is necessary for the characterization of cell responses to cytotoxic drugs and environmental stress. A RealTime-Glo MT Cell Viability Assay to monitor cell viability in real time of continues cell culture during 40 hours of compound treatment was used to screen Tox21 10K library compounds in HepG2 cells. The RealTime-Glo MT Cell Viability Assay is a nonlytic, homogeneous, bioluminescent method to measure cell viability in real time using a simple, plate-based method. The assay involves adding NanoLuc luciferase and a cell-permeant prosubstrate to cells in culture. Viable cells reduce the proprietary prosubstrate to generate a substrate for NanoLuc luciferase. This substrate diffuses from cells into the surrounding culture medium, where it is rapidly used by the NanoLuc Enzyme to produce a luminescent signal. The signal correlates with the number of viable cells, making the assay well suited for cytotoxicity studies.
Tox21 Assay Protocol Summary:
The mixture of HepG2 cell suspension and reagents were dispensed at 600cells/6 ul/well in 1536-well tissue culture treated black solid bottom plates using a Multidrop dispenser. After the assay plates were incubated at a 37 C/5% CO2 incubator for 5 hours, 23 nL of compounds dissolved in DMSO, positive and negative controls was transferred to the assay plate by a pintool work station. The plates were incubated at 37 C for 40 hours. The luminescence intensity were measured at 0h, 8h, 16h, 24h, 32h and 40h time points using ViewLux plate reader during compound treatment.
A general note: In qHTS, concentration-response curves come from the screen itself.
As to `CCc1cccc2c3c([nH]c12)C(CC)(CC(=O)O)OCC3` (stereo not given), the Potency result is “inactive”.
`O=C(O)COCCN1CCN(C(c2ccccc2)c2ccc(Cl)cc2)CC1` (stereo not given): the Potency result is “inactive”.
For `CCCCCC=O`, the Potency result is “inactive”.
With `CC/C(=C(/CC)c1ccc(O)cc1)c1ccc(O)cc1`, the Potency result is “inactive”.
For the compound `O=C1CCc2ccccc2O1`, the Potency entry is “inactive”.
For `CCC(=O)O[C@H]1[C@H](O[C@@H]2[C@@H](C)[C@H](O[C@H]3C[C@@](C)(OC)[C@@H](O)[C@H](C)O3)[C@@H](C)C(=O)O[C@H](CC)[C@@](C)(O)[C@H](O)[C@@H](C)C(=O)[C@H](C)C[C@@]2(C)O)O[C@H](C)C[C@@H]1N(C)C`, the Potency result was “inactive”.
Take `Nc1cc([N+](=O)[O-])ccc1C(=O)O`: the Potency entry was “inactive”.
Consider `IC(I)I`, for which the Potency entry is “inactive”.
Then `CC1(C)O[C@@H]2C[C@H]3[C@@H]4C[C@H](F)C5=CC(=O)C=C[C@]5(C)[C@@]4(F)[C@@H](O)C[C@]3(C)[C@]2(C(=O)CO)O1`, with “inactive”; and `CC(C)=CCO`, with “inactive”; and `Nc1ccc(O)c(N)c1`, with “inactive”.
For the compound `COC(=O)c1ccc(C)cc1`, the Potency result is “inactive”.
With `CCOC(=O)C(C)Oc1ccc(Oc2cnc3cc(Cl)ccc3n2)cc1` (stereo not given), the Potency result was “inactive”.
In the case of `C=C[Si](OCCOC)(OCCOC)OCCOC`, the Potency result is “inactive”.
As for `COC(=O)CC(=O)OC`, the entry is “inactive”; as for `CCC/C=C/C=O`, “inactive”.
Regarding `CCCCCCOCCOCCO`, the Potency entry was “inactive”.
Then `OCCNCCO`, with “inactive”; and `CC1(C)OC(=O)NC1=O`, with “inactive”.
`O=[Se](O)O`: the Potency entry was “inactive”.
On to `[O-]/[N+](=N\O)c1ccccc1`, for which the Potency entry was “inactive”.
For the compound `C=C1C[C@H]2[C@@H]3C=C(C)C4=CC(=O)CC[C@]4(C)[C@H]3CC[C@]2(C)[C@@]1(OC(C)=O)C(C)=O`, the Potency entry was “inactive”.
As for `CCO[Si](CCCNC(N)=O)(OCC)OCC`, the entry is “inactive”; as for `FC(F)(F)C(Cl)Br` (stereo not given), “inactive”; as for `C=CN1CCCC1=O`, “inactive”.
As for `CN(C)C`, the entry is “inactive”; as for `CC(=O)Oc1c(C)c(C)c2c(c1C)CC[C@@](C)(CCC[C@H](C)CCC[C@H](C)CCCC(C)C)O2`, “inactive”; as for `CC[C@]12CCCN3CCc4c(n(c5ccccc45)[C@@](O)(C(=O)OC)C1)[C@@H]32`, “inactive”.
As for `Cc1cccc(Nc2ccccc2C(=O)O)c1C`, the Potency entry was “inactive”.
For the compound `CCCOCCO`, the Potency entry is “inactive”.
With `Cc1ccc(S(=O)(=O)NCl)cc1`, the Potency entry is “inactive”.
For the compound `CC(C)(C)c1cccc(C(C)(C)C)c1O`, the Potency result was “inactive”.
With `NCCS(=O)(=O)O`, the Potency entry is “inactive”.
On to `O=C(O)CCCC(=O)O`, for which the Potency result was “inactive”.
Consider `c1ccc2c(c1)[nH]c1ccccc12`, for which the Potency entry was “inactive”.
Then `CC(C)[N+](C)(CCOC(=O)C1c2ccccc2Oc2ccccc21)C(C)C`, with “inactive”; and `Oc1ccc(C(c2ccc(O)cc2)C(Cl)(Cl)Cl)cc1`, with “inactive”.
As to `CCCN1C=CN(C)C1`, the Potency entry was “inactive”.
With `CCCCCC1C(=O)CCC1CC(=O)OC` (stereo not given), the Potency result is “inactive”.
`C=CC(=O)OCCCC`: the Potency entry was “inactive”.
